# Screening results as filed in PubChem BioAssay.
# PfM18AAP inh: PfM18AAP inhibitors, malaria aminopeptidase, primary screen, biochemical, QFRET, recombinant enzyme | M18 aspartyl aminopeptidase (Plasmodium falciparum 3D7) | inhibition, % at 7.35 µM | H-Glu-NHMec fluorogenic cleavage | 290,000 tested, 1.2% active;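 active = inhibition above the campaign mean inhibition over all tested compounds plus 3 SD, cut at about 28% in these data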;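 note: 0% = plate median of test compound wells and 100% = 2 mM ZnCl2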
# IDE act: human IDE activators in live cells, primary screen, fluorescence polarization, HEK cells, FAbeta-B substrate; Insulin-degrading enzyme (Homo sapiens), P14735; FAbeta-B cleavage; 0% vehicle, 100% cell-free pure enzyme wells; activation, % at 5.96 µM; 340,000 tested, 0.073% active; AID 493087, 2011;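 active = activation above the mean of all tested compounds plus 3 SD, set per screening campaign, cut at about 17% in these data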
# IDE inh: human IDE inhibitors in live cells, primary screen, fluorescence polarization, HEK cells, FAbetaB substrate | FAbetaB cleavage | inhibition, % at 5.59 µM | AID 434962, 2010 | 320,000 tested, 0.41% active;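 active = percent inhibition above the average of all tested compounds plus 3 SD, set per screening campaign, cut at about 16% in these data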;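 note: IDE supplied by intact live HEK cells; FP after avidin binding of uncleaved biotin substrate so inhibition keeps polarization high; 0% = DMSO wells and 100% = 60 µM reference IDE inhibitor Ii1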
# ALR inh: inhibitors of human ALR sulfhydryl oxidase, primary screen, biochemical, H2O2 detection, HRP-luminol luminescence, single point; FAD-linked sulfhydryl oxidase ALR (Homo sapiens), P55789; purified ALR, DTT oxidation; inhibition, % (no concentration beside the values); 290,000 tested, 3.8% active; AID 485317, 2010;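 active = mean replicate inhibition above about 79%, with every replicate also reaching it, limit read from the data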
# PolyA inhibitor: polyadenylation inhibitors in yeast reporter cells, primary screen, luminescence, S. cerevisiae | 300,000 tested, 0.02% active | S. cerevisiae SKY197-pL101 polyadenylation reporter, beta-gal luminescence; efflux-impaired pdr1/pdr3 knockout yeast; score 100 = 6 SD above DMSO | activity score, % at 12 µM;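 active = lowest replicate activity score at least 50, where 100 means six control SD above control mean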;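 note: yeast exposed to compound for 9 h at 30 °C; higher score means more reporter readthrough which indicates perturbed polyadenylation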
# CaV13 ICDI inh: Disruptors of the CACNA1D IQ motif to Ca2+-dependent inactivation inhibitor domain association, primary screening, Förster resonance energy transfer in intact living …; HEK cells, CFP/YFP FRET ICDI-IQ, plate reader, 10 min; percent FRET-ratio fall versus neutral wells; inhibition, % at 12.3 µM; 340,000 tested, 0.098% active;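 active = mean replicate inhibition of at least 30% and at least 1% of replicates passing that level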;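 note: 0% = median of the neutral control wells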
# Active calls of the source: *; . = no result shown; + = active, no number. An excerpt weighted towards active compounds, which were near 4.1% of everything screened.
SMILES,PfM18AAP inh,IDE act,IDE inh,ALR inh,PolyA inhibitor,CaV13 ICDI inh
S=c1[nH]nc(-c2ccncc2)n1Cc1ccco1,9,0,-8,96*,-8,-8
CCc1nnc(NC(=O)CSc2nnc(Cc3cc(=O)[nH]c(=O)[nH]3)n2-c2ccc(OC)cc2)s1,6,1,1,-5,14,-7
CCOC(=O)c1ccc(NC(=O)c2cc(OC)c(OC)c(OC)c2Br)cc1,-6,1,-3,-17,-4,4
COc1cccc(CN2CCC(Oc3ccc(C(=O)N4CCCCC4)cc3)CC2)c1O,-5,3,-2,84*,-10,-2
Cn1cccc1/C=N/N1CCN(c2ccccc2)CC1,1,1,4,94*,-10,-5
CN(C)c1ccc(/C=N/NC(=O)c2ccc3c(c2)OCCO3)cc1,7,0,-2,98*,-16,-11
CCCCCNC(=O)N[C@H](C(=O)O)C(C)C,-14,6,0,2,6,-6
CC1(C(=O)NS(=O)(=O)c2cccc(Cl)c2)CCN1C(=O)Cc1ccsc1 (centres undefined),.,.,.,.,.,-5
CCc1nnc(NS(=O)(=O)c2ccc(NC(=O)OC)cc2)s1,-6,-3,0,98*,2,-8
CCOCCc1nn2c(=O)cc(CSCC(=O)Nc3ccccc3)nc2s1,-3,3,2,99*,5,-7
COc1ccc(NC2CCCN(C(=O)c3ccc(OC)cc3OC)C2)cc1 (centres undefined),13,2,3,99*,6,-6
Cc1ccc(O)c(CNc2cnc3ccccc3c2)c1,4,-1,-2,98*,6,0
CCN(CC)c1ccc2cc(C#N)c(=O)oc2c1,-3,.,13,-4,-13,+
C/C(=N\Nc1nncc2ccccc12)c1ccc(O)cc1,25,0,3,6,-16,-4
COc1ccc(Nc2nc(Cl)nc(NCCO)n2)cc1,3,4,-4,.,0,-18
O=[N+]([O-])c1ccc(N/N=C/c2cccnc2)cc1,11,5,10,10,2,-6
CN1CCN(CCCN2c3ccccc3Sc3ccc(Cl)cc32)CC1,23,9,1,99*,2,-6
O=c1c2ccccc2cnn1Cc1n[nH]c(=S)n1C1CC2CCC1C2 (centres undefined),5,-2,1,86*,-19,2
O=C(NNc1ccccc1[N+](=O)[O-])Nc1ccc(Cl)c(Cl)c1,28,3,0,-8,-17,-2
COc1cccc(CSc2nnc(-c3ccncc3)n2N)c1,5,2,5,-2,16,-4
CC(=O)Nc1ccc(C23CC4CC(CC(C4)C2)C3)cc1,7,3,0,-31,-24,-6
O=C(O)c1cc(NCc2ccc(F)cc2)ccc1N1CCOCC1,6,3,2,97*,-1,.
Cc1cccc(Nc2nc(-c3ccc(F)c(C)c3)cs2)n1,-9,1,0,-1,-9,-2
COc1ccc(-c2oc3c(OC)c(OC)c(OC)c(O)c3c(=O)c2OC)cc1OC,7,6,-3,-6,-6,.
CN(CC(=O)Nc1ccccc1C(F)(F)F)C(=O)CC1OC(=O)c2ccccc21 (centres undefined),2,4,-1,-3,11,.
CCCOc1ccc(CSC(=N)N)cc1C(=O)OC,3,5,0,99*,2,-15
CC(=O)N1C[C@@H](CN2C(=O)CCC2=O)[C@@H]2C[C@H]1c1ccccc1N2C,.,.,.,.,.,-4
CC(=O)Nc1ccc(C(=O)CSc2nccc(=O)[nH]2)cc1,-6,.,3,99*,7,-6
COc1ccc(N2CCN(C(=O)CCC(=O)N3CCOc4ccc(C)cc43)CC2)cc1,8,0,1,97*,8,27
